Test results reported in PMC4336329 (PLoS ONE, 2015).
In all, about 310,000 compounds went through this assay and about 14,000 (4.5%) showed an effect of 50% or more. The effect is printed as a negative number. Only a selection was taken, and strong results are over-represented in it overall.

Each compound was assayed against human ether-à-go-go-related gene (hERG) potassium channel (human, UniProt Q12809) (assay: primary screen, population patch clamp on CHO cells stably expressing hERG; higher = less effect of the substance).
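Also: peak tail current of the secondary pulse compared with the same well before compound.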

human ether-à-go-go-related gene (hERG) potassium channel, sequence (Q12809 whole entry, looked up): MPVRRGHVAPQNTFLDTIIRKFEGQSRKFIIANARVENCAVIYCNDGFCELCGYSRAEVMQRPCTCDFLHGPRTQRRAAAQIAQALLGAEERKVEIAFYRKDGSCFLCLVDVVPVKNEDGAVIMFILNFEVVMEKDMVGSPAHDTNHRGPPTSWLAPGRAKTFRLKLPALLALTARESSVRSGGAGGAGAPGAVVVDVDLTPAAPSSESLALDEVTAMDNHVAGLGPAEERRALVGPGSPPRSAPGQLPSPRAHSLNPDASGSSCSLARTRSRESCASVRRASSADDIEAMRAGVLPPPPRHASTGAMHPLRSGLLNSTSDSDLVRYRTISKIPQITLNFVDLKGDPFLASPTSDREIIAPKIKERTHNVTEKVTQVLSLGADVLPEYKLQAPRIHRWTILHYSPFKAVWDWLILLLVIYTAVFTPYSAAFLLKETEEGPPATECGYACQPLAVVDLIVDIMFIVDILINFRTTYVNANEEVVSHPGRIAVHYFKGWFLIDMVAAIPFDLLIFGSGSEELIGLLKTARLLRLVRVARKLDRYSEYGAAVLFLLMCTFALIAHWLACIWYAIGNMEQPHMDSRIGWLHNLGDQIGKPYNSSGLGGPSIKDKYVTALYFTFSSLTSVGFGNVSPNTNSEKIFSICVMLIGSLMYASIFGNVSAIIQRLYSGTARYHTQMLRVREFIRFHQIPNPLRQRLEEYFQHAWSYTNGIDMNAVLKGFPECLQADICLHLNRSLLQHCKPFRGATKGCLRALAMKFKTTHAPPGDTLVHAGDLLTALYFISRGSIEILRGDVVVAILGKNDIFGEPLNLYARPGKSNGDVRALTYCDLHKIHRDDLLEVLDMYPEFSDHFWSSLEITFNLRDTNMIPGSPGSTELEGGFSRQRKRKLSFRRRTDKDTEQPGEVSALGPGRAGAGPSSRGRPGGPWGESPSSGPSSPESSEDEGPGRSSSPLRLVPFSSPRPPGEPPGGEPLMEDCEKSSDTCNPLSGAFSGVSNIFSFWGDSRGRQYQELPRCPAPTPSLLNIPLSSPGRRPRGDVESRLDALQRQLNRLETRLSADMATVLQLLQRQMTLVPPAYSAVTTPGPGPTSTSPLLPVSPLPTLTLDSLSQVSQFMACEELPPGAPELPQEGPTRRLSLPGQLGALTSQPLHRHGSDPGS

Compound	hERG current change (%, negative = inhibition) at 10uM
NC(=O)c1cc([N+](=O)[O-])ccc1NCc1cnccn1	-12.9%
O=C(c1ccccc1F)N(Cc1cccs1)C1CCS(=O)(=O)C1 (centres unmarked)	21.9%
O=C(CSc1nnc(CNC(=O)c2ccco2)o1)Nc1ccc(F)cc1F	8.95%
CCN(C(=O)CSc1nc2ccccc2c(=O)n1CCOC)C1CCS(=O)(=O)C1 (centres unmarked)	-61.2%
O=C(Cc1ccc([N+](=O)[O-])cc1)N/N=C/c1ccco1	-15.3%
CCOc1ccc(N2CC(C(=O)N3CC(C)OC(C)C3)CC2=O)cc1 (centres unmarked)	20%
O=C(/C=C/c1ccccc1Cl)N1CCN(c2ncccn2)CC1	-32.4%
CN1CCc2c(C#N)c(N3CCCCC3)nc(NCc3ccccc3)c2C1	-2.02%
CC(OC(=O)CCCC(=O)Nc1ccc(F)cc1)C(=O)c1ccccc1 (centres unmarked)	-5.79%
COc1ccccc1NC(=O)CSc1nnc(COc2ccc(Cl)cc2)n1Cc1ccco1	-12.7%
O=C(NCc1cccnc1)/C(=C/c1ccc(-c2cccc(Cl)c2)o1)S(=O)(=O)c1ccccc1	-26.2%
O=C(CN1CCN(Cc2ccccc2)C1=O)NCc1cccs1	1.2%
CCc1cc(=O)oc2c(C)c(O)c(CN3CCCCC3)cc12	-0.833%
COc1cccc(C(=O)N/N=C/c2ccc(OC)c(COc3ccccc3C(N)=O)c2)c1	-2.25%
CCOc1ccc(S(=O)(=O)NCCC(=O)OC(C)C(=O)N2CCc3ccccc32)cc1 (centres unmarked)	-22.6%
COc1ccc(N/C=C(\C#N)S(=O)(=O)c2ccc(Cl)cc2)c(OC)c1	-8.9%
CC(C)Cc1nnc(NC(=O)c2ccc(N3CCCC3=O)cc2)s1	2.3%
CC1(C)CC2CC(C)(CN2C(=O)c2ccccc2)C1 (centres unmarked)	8.08%
COCCCNCCCCSc1ccc(Cl)cc1	-37.9%
COc1ccc(-c2cc(=Nc3ccc(C)cc3)c3ccccc3o2)cc1	5.87%
O=C(COc1ccc(Br)cc1F)NC1CCN(Cc2ccccc2)CC1	-74%
Nn1c(SCc2c(F)cccc2F)nnc1-c1ccccn1	2.69%

Compound	hERG current change (%, negative = inhibition) at 10uM
Cc1ccc(S(=O)(=O)CCNC(=O)Cc2ccccc2)cc1	26.9%
Br.CCCN1CCc2cc(O)cc3c2[C@H]1Cc1ccc(O)c(O)c1-3.O	-57.8%
CCOC(=O)C1=C(C)N=c2s/c(=C/c3cccc([N+](=O)[O-])c3O)c(=O)n2C1c1ccccc1 (centres unmarked)	-20.4%
CCc1cccc(CC)c1NC(=O)C1CCN(C(=O)c2ccco2)CC1	2.93%
Cc1ccc(C)c(S(=O)(=O)Nc2ccc(C(N)=O)cc2)c1	14.9%
Cc1ccc(-c2nn3c(C)nnc3c3ccccc23)cc1S(=O)(=O)NCc1ccco1	-33.3%
Cc1cccc(-n2c(SCC(=O)Nc3nnc(C)s3)nnc2-c2ccoc2C)c1	-63.9%
CC(=O)c1cccc(NC(=S)NC(=O)c2cccc(Cl)c2)c1	-3.58%
CC(O)c1ccc2c(c1)OCCOCCN(C)CCOCCO2 (centres unmarked)	-1.64%
CC(C)n1c(SCC(=O)Nc2ccc(F)cc2)nnc1C1CC1	-50.1%
Cc1ccc(C)c(N2CCN(C(=O)C3CCCN(c4ncnc5c4nc4n5CCCCC4)C3)CC2)c1 (centres unmarked)	-33.6%
Cc1cccc2sc(NC(=O)c3ccc(OCC4CCCO4)cc3)nc12 (centres unmarked)	9.85%
O=C(NCCN1CCOCC1)c1cnn2c(-c3ccccc3)cc(-c3ccccc3)nc12	-72.5%
COc1ccccc1N(CC(=O)Nc1ccc(F)c(F)c1)S(C)(=O)=O	-1.01%
Fc1cccc(Cc2noc(CN3CCCCC3CCc3ccccn3)n2)c1 (centres unmarked)	0.789%
O=C(N/C(=C\c1cccs1)C(=O)N1CCOCC1)c1cccs1	-9.07%
CCc1ccc(OCC(=O)NCC(c2ccc(Cl)cc2)N2CCCCC2)cc1 (centres unmarked)	-6.4%
O=C(NCc1ccco1)/C(=C/c1ccc([N+](=O)[O-])cc1)NC(=O)c1ccco1	-69.5%
CCc1ccc(C2C(=O)c3ccccc3C2=O)cc1	-3.18%
COc1ccc(S(=O)(=O)N2CCN(C(=O)c3ccc(C)o3)CC2)cc1	-5.16%
COc1ccc(NC(=O)C(NC(=O)CC2NC(=O)NC2=O)c2ccccc2)cc1 (centres unmarked)	-2.49%
N#Cc1nc(COc2ccc(Br)cc2)oc1NCCN1CCOCC1	-56.6%
